# Several values for one entry are separate records, joined by “and”; a condition that tells them apart may be missing. Equal entries are not always repeated. Results filed as inconclusive are left out. The source holds several records for some structures; these can differ, active in one and inactive in another. Activity calls are given as the source filed them. Rule for the calls: active = hit-call score of the fitted dose curve at least 0.9, where 1 is the maximum; inconclusive = response in the unintended direction; inactive = score below 0.9.
# Target: Cellular tumor antigen p53 (Homo sapiens) (UniProt P04637)
# Assay: TOX21_p53_BLA_p2_ratio: Tox21 HCT-116 p53 Agonism Beta-lactamase Assay, Ratio, Phase 2 (AID 2283592)
# Outline: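 Cleaved-to-uncleaved substrate ratio (460 vs 530 nm) measured in HCT116 cells with an inducible beta-lactamase reporter linked to p53 activity. Compounds incubated 16 h at 37C before 2 h room-temperature CCF4-AM loading.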
# Chain of Cellular tumor antigen p53 (Homo sapiens) (P04637 whole entry, looked up): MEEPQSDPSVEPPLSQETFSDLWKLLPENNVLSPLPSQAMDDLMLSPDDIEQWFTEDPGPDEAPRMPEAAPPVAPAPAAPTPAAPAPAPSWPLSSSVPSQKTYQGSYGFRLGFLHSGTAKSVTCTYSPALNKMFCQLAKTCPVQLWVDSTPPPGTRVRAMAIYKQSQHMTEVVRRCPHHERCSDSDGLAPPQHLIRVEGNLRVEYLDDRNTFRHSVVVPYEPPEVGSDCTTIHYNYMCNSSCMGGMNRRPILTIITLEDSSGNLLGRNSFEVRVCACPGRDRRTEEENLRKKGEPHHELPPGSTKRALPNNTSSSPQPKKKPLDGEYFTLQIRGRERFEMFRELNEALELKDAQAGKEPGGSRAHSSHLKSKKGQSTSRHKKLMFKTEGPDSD
Structure (SMILES),outcome,AC50
CCCCCCCCCCCC#N,inactive,–
O=C(NC(=O)c1c(F)cccc1F)Nc1ccc(Oc2ccc(C(F)(F)F)cc2Cl)cc1F,inactive,–
CC1CCCC1.[C-]#[O+].[C-]#[O+].[C-]#[O+].[Mn],inactive,–
CCCCNP(N)(N)=S,inactive,–
Nc1ccccc1C(=O)Oc1ccc2ccccc2c1,inactive,–
C=CC(=O)OC,inactive,–
CC(C)CCCCCCCOC(=O)c1ccccc1C(=O)OCCCCCCCC(C)C,inactive,–
CN1C[C@H](C(=O)N[C@]2(C)O[C@@]3(O)[C@@H]4CCCN4C(=O)[C@H](Cc4ccccc4)N3C2=O)C=C2c3cccc4[nH]cc(c34)C[C@H]21,inactive,–
O=[N+]([O-])C=Cc1ccccc1,–,8.76 µM (active)
Nc1ccc(Cl)c(Cl)c1,inactive,–
CC(O)CN(CC(C)O)CC(C)O (stereo not given),inactive,–
Nc1cc(Cl)cc(Cl)c1,inactive,–
O=[N+]([O-])c1ccc(Cl)cc1,inactive,–
C=CCO,inactive,–
COC(=O)COc1ccc(Cl)cc1Cl,inactive,–
CC(=O)c1cc2c(cc1C)C(C)(C)C(C)CC2(C)C (stereo not given),inactive,–
c1cc(OCC2CO2)ccc1Cc1ccc(OCC2CO2)cc1 (stereo not given),inactive,–
C=CC(=O)OCCCCOC(=O)C=C,–,49.6 µM (active)
c1ccc2c(c1)CCCC2,inactive,–
CCOC(=O)C1OC1(C)c1ccccc1 (stereo not given),inactive,–
[Cl][Sb]([Cl])[Cl],inactive,–
C[C@]12CC[C@H]3[C@@H](CC[C@@]45O[C@@H]4C(O)=C(C#N)C[C@]35C)[C@@H]1CC[C@@H]2O,–,64.6 µM (active) and 35.9 µM (active)
O=[N+]([O-])c1cc([N+](=O)[O-])c2ccccc2c1,inactive,–
O=C(O)C(Br)Br,inactive,–
C=CC(=O)OCCO,inactive,–

# System: not listed separately
# Assay: TOX21_p53_BLA_p3_viability: Viability Assessment in the Tox21 HCT-116 p53 Agonism Beta-lactamase Assay, Phase 3 (AID 2283593);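 note: cells exposed to compound for 16 h before reading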
# Outline: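 Cellular ATP was quantified by CellTiter-Glo luminescence, read after 30 min at room temperature. Beforehand, HCT116 cells (4000/well) received compound 5 h post-seeding, 217-fold diluted from DMSO, then incubated 16 h at 37C.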
Structure (SMILES),outcome,AC50
O=C(NC(=O)c1c(F)cccc1F)Nc1ccc(Oc2ccc(C(F)(F)F)cc2Cl)cc1F,inactive,–
CCCCNP(N)(N)=S,inactive,–
Nc1ccccc1C(=O)Oc1ccc2ccccc2c1,inactive,–
C=CC(=O)OC,inactive,–
CN(C)N,inactive,–
CN1C[C@H](C(=O)N[C@]2(C)O[C@@]3(O)[C@@H]4CCCN4C(=O)[C@H](Cc4ccccc4)N3C2=O)C=C2c3cccc4[nH]cc(c34)C[C@H]21,inactive,–
O=[N+]([O-])C=Cc1ccccc1,inactive,–
Nc1ccc(Cl)c(Cl)c1,inactive,–
Nc1cc(Cl)cc(Cl)c1,inactive,–
O=[N+]([O-])c1ccc(Cl)cc1,inactive,–
C=CCO,inactive,–
COC(=O)COc1ccc(Cl)cc1Cl,inactive,–
c1cc(OCC2CO2)ccc1Cc1ccc(OCC2CO2)cc1 (stereo not given),inactive,87.4 µM (active)
c1ccc2c(c1)CCCC2,inactive,–
C[C@]12CC[C@H]3[C@@H](CC[C@@]45O[C@@H]4C(O)=C(C#N)C[C@]35C)[C@@H]1CC[C@@H]2O,inactive,–
O=[N+]([O-])c1cc([N+](=O)[O-])c2ccccc2c1,inactive,–
O=C(O)C(Br)Br,inactive,–
C=CC(=O)OCCO,inactive,–

# Target: Cellular tumor antigen p53 (Homo sapiens) (UniProt P04637)
# Assay: TOX21_p53_BLA_p3_ratio: Tox21 HCT-116 p53 Agonism Beta-lactamase Assay, Ratio, Phase 3 (AID 2283596)
# Outline: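 Cells were seeded at 4000/well, rested 5 h at 37C, then dosed with DMSO compound solutions (217-fold dilution) for 16 h. CCF4-AM substrate was loaded for 2 h at room temperature, and the 460/530 nm emission ratio was fitted for gain of signal versus DMSO.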
Structure (SMILES),outcome,AC50
CCCCCCCCCCCC#N,inactive,–
O=C(NC(=O)c1c(F)cccc1F)Nc1ccc(Oc2ccc(C(F)(F)F)cc2Cl)cc1F,inactive,–
CC1CCCC1.[C-]#[O+].[C-]#[O+].[C-]#[O+].[Mn],inactive,–
CCCCNP(N)(N)=S,inactive,–
Nc1ccccc1C(=O)Oc1ccc2ccccc2c1,inactive,–
CN1C[C@H](C(=O)N[C@]2(C)O[C@@]3(O)[C@@H]4CCCN4C(=O)[C@H](Cc4ccccc4)N3C2=O)C=C2c3cccc4[nH]cc(c34)C[C@H]21,inactive,–
Nc1ccc(Cl)c(Cl)c1,inactive,–
CC(O)CN(CC(C)O)CC(C)O (stereo not given),inactive,–
Nc1cc(Cl)cc(Cl)c1,inactive,–
C=CCO,inactive,–
COC(=O)COc1ccc(Cl)cc1Cl,inactive,–
[CH3][Sn]([Cl])([Cl])[Cl],inactive,–
CC(=O)c1cc2c(cc1C)C(C)(C)C(C)CC2(C)C (stereo not given),inactive,–
c1cc(OCC2CO2)ccc1Cc1ccc(OCC2CO2)cc1 (stereo not given),–,75.1 µM (active) and 79.5 µM (active)
C=CC(=O)OCCCCOC(=O)C=C,inactive,–
c1ccc2c(c1)CCCC2,inactive,–
CCOC(=O)C1OC1(C)c1ccccc1 (stereo not given),inactive,–
[Cl][Sb]([Cl])[Cl],inactive,–
CC(C)[C@@H](C(=O)O[C@@H](C#N)c1cccc(Oc2ccccc2)c1)c1ccc(Cl)cc1,inactive,–
C[C@]12CC[C@H]3[C@@H](CC[C@@]45O[C@@H]4C(O)=C(C#N)C[C@]35C)[C@@H]1CC[C@@H]2O,inactive,67 µM (active)
O=[N+]([O-])c1cc([N+](=O)[O-])c2ccccc2c1,inactive,–
O=C(O)C(Br)Br,inactive,–
C=CC(=O)OCCO,inactive,–

# System: not listed separately
# Assay: TOX21_p53_BLA_p4_viability: Viability Assessment in the Tox21 HCT-116 p53 Agonism Beta-lactamase Assay, Phase 4 (AID 2283597);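 note: hits lower the luminescence signal meaning cytotoxicity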
# Outline: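 Viability is taken as cellular ATP: after 16 h compound exposure of HCT116 cells and a 2 h room-temperature CCF4-AM substrate step, CellTiter-Glo reagent is added and luminescence is measured 30 min later.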
row,Structure (SMILES),outcome
1,O=C(NC(=O)c1c(F)cccc1F)Nc1ccc(Oc2ccc(C(F)(F)F)cc2Cl)cc1F,inactive
2,CC1CCCC1.[C-]#[O+].[C-]#[O+].[C-]#[O+].[Mn],inactive
3,CCCCNP(N)(N)=S,inactive
4,Nc1ccccc1C(=O)Oc1ccc2ccccc2c1,inactive
5,CN(C)N,inactive
6,Nc1ccc(Cl)c(Cl)c1,inactive
7,CC(O)CN(CC(C)O)CC(C)O (stereo not given),inactive
8,Nc1cc(Cl)cc(Cl)c1,inactive
9,O=[N+]([O-])c1ccc(Cl)cc1,inactive
10,COC(=O)COc1ccc(Cl)cc1Cl,inactive
11,c1cc(OCC2CO2)ccc1Cc1ccc(OCC2CO2)cc1 (stereo not given),inactive
12,c1ccc2c(c1)CCCC2,inactive
13,CCOC(=O)C1OC1(C)c1ccccc1 (stereo not given),inactive
14,[Cl][Sb]([Cl])[Cl],inactive
15,CC(C)[C@@H](C(=O)O[C@@H](C#N)c1cccc(Oc2ccccc2)c1)c1ccc(Cl)cc1,inactive
16,O=[N+]([O-])c1cc([N+](=O)[O-])c2ccccc2c1,inactive
17,O=C(O)C(Br)Br,inactive
